Laboratory results from PubChem BioAssay (NCI).
This is part of a sample that, as a whole, favours compounds with a hit. Of some 83,000 tested, about 20% had one in any assay.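 Single-concentration screen, 48 h exposure, 96-well plates. Endpoint: percent growth. Below 10 = active.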 Activity calls are given as the source filed them.

Columns and labels:
Assay in all cases: NCI-60 one-dose screen, 48 h (100 = growth as untreated, 0 = no growth, -100 = all killed)
RPMI-8226 leukemia = conditions: 10 µM unless noted
OVCAR-8 ovarian = conditions: 10 µM unless noted
OVCAR-5 ovarian = conditions: 10 µM unless noted
OVCAR-4 ovarian = conditions: 10 µM unless noted
SK-OV-3 ovarian = conditions: 10 µM unless noted
IGROV1 ovarian = conditions: 10 µM unless noted
OVCAR-3 ovarian = conditions: 10 µM unless noted
HS 578T breast = conditions: 10 µM
NCI/ADR-RES ovarian = conditions: 10 µM unless noted

Measured: growth

CN(CCO)c1ccc(N2Cc3ccccc3OC3=C2C(=O)c2c(O)ccc(O)c2C3=O)cn1
inactive: HS 578T breast 28.4%
active: RPMI-8226 leukemia -16.2% | OVCAR-8 ovarian 1.86% | OVCAR-5 ovarian -59.8% | OVCAR-4 ovarian -97.5% | SK-OV-3 ovarian -3.73% | IGROV1 ovarian -72.7% | OVCAR-3 ovarian -99.7% | NCI/ADR-RES ovarian -2.37%

CC1CN(CCCOC(=O)Nc2ccc(Cl)cc2)CCN1C(C)(C)C (configuration not stated)
inactive: RPMI-8226 leukemia 100% | OVCAR-8 ovarian 104% | OVCAR-5 ovarian 105% | OVCAR-4 ovarian 111% | SK-OV-3 ovarian 93.8% | IGROV1 ovarian 100% | OVCAR-3 ovarian 104% | HS 578T breast 116% | NCI/ADR-RES ovarian 99.6%

CCN(CC)c1ccc(C(=N)c2ccc(N(C)C)cc2)cc1
inactive: OVCAR-8 ovarian 11.9% | OVCAR-5 ovarian 16.8% | OVCAR-4 ovarian 21.4% | SK-OV-3 ovarian 14.4%
active: RPMI-8226 leukemia 6.17% | IGROV1 ovarian 4.79% | OVCAR-3 ovarian -12.6% | HS 578T breast -31% | NCI/ADR-RES ovarian -31.1%

CC1=C(C(=O)Nc2ccc(F)cc2)C(c2ccc(C)cc2)C2=C(CC(C)(C)CC2=O)N1 (configuration not stated)
inactive: RPMI-8226 leukemia 99.2% | OVCAR-8 ovarian 98.3% | OVCAR-5 ovarian 93.1% | OVCAR-4 ovarian 90.8% | SK-OV-3 ovarian 100% | IGROV1 ovarian 104% | OVCAR-3 ovarian 92.7% | HS 578T breast 77.4% | NCI/ADR-RES ovarian 89.9%

CC(=O)Nc1nonc1-c1nc2ccccc2n1Cc1ccc(C(C)(C)C)cc1
inactive: RPMI-8226 leukemia 58% | OVCAR-8 ovarian 78.4% | OVCAR-5 ovarian 93.5% | OVCAR-4 ovarian 81% | SK-OV-3 ovarian 88.9% | IGROV1 ovarian 78.7% | OVCAR-3 ovarian 71.3% | HS 578T breast 27.1% | NCI/ADR-RES ovarian 59.7%

CCCCCCCCCCCC1=NC(C)(C)CN1C(C)(C)CO
inactive: OVCAR-8 ovarian 69.4% | OVCAR-5 ovarian 73.2% | OVCAR-4 ovarian 64.4% | SK-OV-3 ovarian 73.8% | IGROV1 ovarian 53.2% | OVCAR-3 ovarian 76.7% | HS 578T breast 81.2% | NCI/ADR-RES ovarian 65%
active: RPMI-8226 leukemia 1.29%

Brc1ccccc1Cn1c(-c2cncs2)nc2ccccc21
inactive: RPMI-8226 leukemia 43.3% | OVCAR-8 ovarian 79.2% | OVCAR-5 ovarian 70.8% | OVCAR-4 ovarian 72.4% | SK-OV-3 ovarian 92.2% | IGROV1 ovarian 86.9% | OVCAR-3 ovarian 86.6% | HS 578T breast 69.5% | NCI/ADR-RES ovarian 83.5%

CCCCCCCCCCCCCCCCCC1=NC(C)(C)CN1C(C)(C)CO
active: RPMI-8226 leukemia -35.3% | OVCAR-8 ovarian -80.4% | OVCAR-4 ovarian 3.31% | SK-OV-3 ovarian -40% | IGROV1 ovarian -83.8% | OVCAR-3 ovarian -1.05% | NCI/ADR-RES ovarian -7.97%
inactive: OVCAR-5 ovarian 37.9% | HS 578T breast 15.3%

O=C(Nc1ccc(Cl)c(C(F)(F)F)c1)c1ccc(Nc2ccc(Cl)nn2)cc1
inactive: RPMI-8226 leukemia 38.3% | OVCAR-8 ovarian 55.2% | OVCAR-5 ovarian 76.7% | OVCAR-4 ovarian 42.2% | SK-OV-3 ovarian 85.3% | IGROV1 ovarian 87.6% | OVCAR-3 ovarian 66.8% | HS 578T breast 85.7% | NCI/ADR-RES ovarian 61.1%

CC1(C)C2CCC(O)(C(=O)O)C1C2 (configuration not stated)
inactive: RPMI-8226 leukemia 114% | OVCAR-8 ovarian 112% | OVCAR-5 ovarian 112% | OVCAR-4 ovarian 99.2% | SK-OV-3 ovarian 103% | IGROV1 ovarian 95.8% | OVCAR-3 ovarian 118% | HS 578T breast 115% | NCI/ADR-RES ovarian 116%

NC(=O)Nc1ccc2ncnc(Nc3cccc(O)c3)c2c1
inactive: RPMI-8226 leukemia 112% | OVCAR-8 ovarian 98.9% | OVCAR-5 ovarian 98.1% | OVCAR-4 ovarian 112% | SK-OV-3 ovarian 87.5% | IGROV1 ovarian 107% | OVCAR-3 ovarian 82.8% | HS 578T breast 105% | NCI/ADR-RES ovarian 96.7%

COc1ccc(-c2nnc(SCC(=O)Nc3ccc(C(=O)/C=C/c4ccc(Cl)cc4)cc3)n2-c2ccccc2)cc1
inactive: RPMI-8226 leukemia 83.8% | OVCAR-8 ovarian 100% | OVCAR-5 ovarian 107% | OVCAR-4 ovarian 92.4% | SK-OV-3 ovarian 99.5% | IGROV1 ovarian 93.5% | OVCAR-3 ovarian 97.8% | HS 578T breast 96.9% | NCI/ADR-RES ovarian 102%

SCc1ccc(CS)cc1
inactive: RPMI-8226 leukemia 103% | OVCAR-8 ovarian 98.4% | OVCAR-5 ovarian 95.9% | OVCAR-4 ovarian 101% | SK-OV-3 ovarian 104% | IGROV1 ovarian 105% | OVCAR-3 ovarian 115% | NCI/ADR-RES ovarian 109%

Nc1cccc(S(=O)(=O)c2cccc(N)c2)c1
inactive: RPMI-8226 leukemia 110% | OVCAR-8 ovarian 113% | OVCAR-5 ovarian 99.7% | OVCAR-4 ovarian 102% | SK-OV-3 ovarian 120% | IGROV1 ovarian 114% | OVCAR-3 ovarian 113% | HS 578T breast 118% | NCI/ADR-RES ovarian 115%

ClCc1cccc(CSc2ncnc3c2ncn3Cc2cccc(CCl)c2)c1
active: RPMI-8226 leukemia -10.6% | OVCAR-8 ovarian -16.4% | OVCAR-4 ovarian 8.74% | NCI/ADR-RES ovarian -6.49%
inactive: OVCAR-5 ovarian 116% | SK-OV-3 ovarian 65.5% | IGROV1 ovarian 14% | OVCAR-3 ovarian 28.4% | HS 578T breast 47.7%

Fc1ccc(-c2nnc(N3CCOCC3)c3ccccc23)cc1
inactive: RPMI-8226 leukemia 111% | OVCAR-8 ovarian 111% | OVCAR-5 ovarian 108% | OVCAR-4 ovarian 112% | SK-OV-3 ovarian 109% | IGROV1 ovarian 104% | OVCAR-3 ovarian 109% | HS 578T breast 114% | NCI/ADR-RES ovarian 109%

C=CCn1c(SCC(=O)Nc2ccc(C(=O)/C=C/c3ccc(Cl)cc3)cc2)nnc1-c1ccc(Cl)cc1
inactive: RPMI-8226 leukemia 17.2% | OVCAR-8 ovarian 87.9% | OVCAR-5 ovarian 104% | OVCAR-4 ovarian 94.8% | SK-OV-3 ovarian 92% | IGROV1 ovarian 79.5% | OVCAR-3 ovarian 89.1% | HS 578T breast 84.8% | NCI/ADR-RES ovarian 80.5%

CCc1oc2ccccc2c1C(=O)c1cc(I)c(O)c(I)c1
active: NCI/ADR-RES ovarian -6%
inactive: RPMI-8226 leukemia 55.2% | OVCAR-8 ovarian 56.7% | OVCAR-5 ovarian 86.5% | OVCAR-4 ovarian 71% | SK-OV-3 ovarian 105% | IGROV1 ovarian 50.5% | OVCAR-3 ovarian 13.6% | HS 578T breast 49.2%

CSCCC1NC(=O)C(C(C)=Nc2ccccc2)=C1O (configuration not stated)
inactive: RPMI-8226 leukemia 115% | OVCAR-8 ovarian 111% | OVCAR-5 ovarian 120% | OVCAR-4 ovarian 100% | SK-OV-3 ovarian 101% | IGROV1 ovarian 103% | OVCAR-3 ovarian 117% | HS 578T breast 105% | NCI/ADR-RES ovarian 104%

O=C(Nc1cnc(C(F)(F)F)cn1)c1cc(Cl)ccc1O
inactive: OVCAR-5 ovarian 28.3% | OVCAR-4 ovarian 14% | IGROV1 ovarian 23.8% | OVCAR-3 ovarian 15.6%
active: RPMI-8226 leukemia -21.7% | OVCAR-8 ovarian 4.89% | SK-OV-3 ovarian -5.59% | HS 578T breast 8.53% | NCI/ADR-RES ovarian 8.26%

CC(=O)[C@@]1(O)[C@H](C)C[C@H]2[C@@H]3C=C(C)C4=Cc5c(cnn5-c5ccccc5)C[C@]4(C)[C@H]3[C@@H](O)C[C@@]21C
active: IGROV1 ovarian -16.8% | OVCAR-3 ovarian 8.02% | HS 578T breast 5.32%
inactive: OVCAR-8 ovarian 37.3% | OVCAR-5 ovarian 40.6% | OVCAR-4 ovarian 56.5% | SK-OV-3 ovarian 38.7% | NCI/ADR-RES ovarian 27.1%

O=C(O)Cn1ccc2ccccc21
active: IGROV1 ovarian -6.06%
inactive: OVCAR-8 ovarian 92.6% | OVCAR-5 ovarian 100% | OVCAR-4 ovarian 97.8% | SK-OV-3 ovarian 134% | OVCAR-3 ovarian 104% | HS 578T breast 108% | NCI/ADR-RES ovarian 103%

COc1ccc(C2C=C(c3ccc(Cl)cc3)N=C3SC=CN32)cc1 (configuration not stated)
inactive: OVCAR-8 ovarian 104% | OVCAR-5 ovarian 121% | OVCAR-4 ovarian 97.4% | SK-OV-3 ovarian 111% | IGROV1 ovarian 113% | OVCAR-3 ovarian 132% | HS 578T breast 93.1% | NCI/ADR-RES ovarian 104%

Nc1cc2nc3ccccc3oc-2cc1=O
inactive: OVCAR-8 ovarian 58.4% | OVCAR-5 ovarian 81.6% | OVCAR-4 ovarian 69.6% | SK-OV-3 ovarian 92.4% | OVCAR-3 ovarian 10.1% | NCI/ADR-RES ovarian 60.6%
active: HS 578T breast -38.3%

Cc1nc([C@H]2CC[C@H]3[C@@H]4CCC5=CC(=O)CC[C@]5(C)[C@H]4CC[C@]23C)cs1
inactive: OVCAR-8 ovarian 47.9% | OVCAR-5 ovarian 91.4% | OVCAR-4 ovarian 27.4% | SK-OV-3 ovarian 85.3% | IGROV1 ovarian 109% | OVCAR-3 ovarian 95.9% | HS 578T breast 104% | NCI/ADR-RES ovarian 43.7%

COc1cc(/C=C/C(=O)c2ccc(NC(=O)CSc3nnc(-c4ccc(Cl)cc4)n3-c3ccccc3)cc2)cc(OC)c1OC
inactive: OVCAR-8 ovarian 62.3% | OVCAR-5 ovarian 128% | OVCAR-4 ovarian 57.2% | SK-OV-3 ovarian 86.6% | IGROV1 ovarian 74.7% | OVCAR-3 ovarian 73.4% | HS 578T breast 92.9% | NCI/ADR-RES ovarian 87.9%

C1=C\CCCCN2CC[C@H]3[C@H](CCCC/C=C\CCCN4C[C@@H](CCCCC/1)C[C@@H]3C4)C2
active: IGROV1 ovarian -11.3% | HS 578T breast 9.63%
inactive: OVCAR-8 ovarian 77.4% | OVCAR-5 ovarian 87.6% | OVCAR-4 ovarian 74.2% | SK-OV-3 ovarian 83.9% | OVCAR-3 ovarian 49.1% | NCI/ADR-RES ovarian 77.5%

N#Cc1c(NN)n(C2OC(CO)C(O)C2O)c2ncnc(N)c12 (configuration not stated)
active: OVCAR-8 ovarian 0.0898% | SK-OV-3 ovarian 2.07% | IGROV1 ovarian -65.7% | OVCAR-3 ovarian -42.3% | HS 578T breast 9.12% | NCI/ADR-RES ovarian 6.9%
inactive: OVCAR-5 ovarian 17% | OVCAR-4 ovarian 14%
